PubChem BioAssay (NCI)
About 83,000 compounds went through this panel and 20% of them were active in at least one assay; those are over-represented in the sample as a whole.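 Growth was measured after 48 h exposure to one concentration of compound in 96-well plates. Values under 10 count as active.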 Values without a mark were called inactive. Calls of active or inactive are those of the source.

Columns and labels:
Assay in all cases: NCI-60 one-dose screen, 48 h (100 = growth as untreated, 0 = no growth, -100 = all killed)
Details in all cases: 10 µM unless noted
BT-549 breast = test system: BT-549 breast
MDA-MB-435 melanoma = test system: MDA-MB-435 melanoma
SW-620 colon = test system: SW-620 colon
MCF7 breast = test system: MCF7 breast
HCT-116 colon = test system: HCT-116 colon
HCC-2998 colon = test system: HCC-2998 colon
KM12 colon = test system: KM12 colon

SMILES | growth (BT-549 breast) | growth (MDA-MB-435 melanoma) | growth (SW-620 colon) | growth (MCF7 breast) | growth (HCT-116 colon) | growth (HCC-2998 colon) | growth (KM12 colon)
Cc1cc(C)c(OC(=O)CSc2nc3ccccc3c(=O)n2CCc2ccccc2)cc1C | 104% | 100% | 103% | 93.7% | 80.1% | 102% | 92%
O=[N+]([O-])c1ccc2c(c1)S(=O)c1cc([N+](=O)[O-])ccc1N2 | 102% | 106% | 95.8% | 99.2% | 94% | 104% | 102%
CCCC[N+](CCCC)=c1ccc2nc3c(C)cc(N(CC)CC)cc3sc-2c1 | 2.12% (active) | -88.1% (active) | -71.9% (active) | -50% (active) | -24.7% (active) | 24.4% | 0.608% (active)
Nc1ccc(S(=O)(=O)Nc2ncccn2)cc1 | 119% | 108% | 105% | 101% | 113% | 104% | 108%
COc1ccc2c3c(c(OCCCN(C)C)nc2c1)-c1ccc(Cl)cc1C3=O | 92.5% | -7.72% (active) | -78.7% (active) | -82.3% (active) | -90.9% (active) | -95.2% (active) | -32.2% (active)
COC1=CC(c2ccc[nH]2)=N/C1=C\c1[nH]c(C)c(C(=O)CCC(=O)Oc2ccc3c(c2)CCC2C3CC[C@]3(C)C(=O)CC[C@@H]23)c1C (some centres undefined) | 70.2% | 93.7% | 27.9% | 50.2% | 20.3% | 79.8% | 53.6%
COc1cccc(-c2nnc(N)o2)c1 | 87.4% | 105% | 103% | 101% | 100% | 83.3% | 106%
CCCCCCCCCCCCNc1ncnc2[nH]ncc12 | 62.9% | 71.7% | 83.1% | 59% | 53.3% | 92.4% | 79.2%
Cc1cc(NC(=O)Nc2cc(Cl)ccc2C)no1 | 147% | 110% | 110% | 84.4% | 104% | 99.3% | 107%
O=c1ccn(C2CCCO2)c(=O)[nH]1 (centres undefined) | 118% | 103% | 102% | 99.4% | 97.2% | 104% | 108%
Fc1ccc(-c2nnc(-c3c(-c4ccc(F)cc4)nc4ncccn34)o2)cc1 | 99.9% | 97% | 108% | 92.4% | 94.5% | 111% | 103%
O=C(Nc1cccc(-n2cc(-c3ccncc3)c(-c3ccc(O)c(Cl)c3)n2)c1)Nc1ccc(Cl)c(C(F)(F)F)c1 | -12.6% (active) | -61.6% (active) | 8.96% (active) | -7.24% (active) | -8.62% (active) | 14.7% | -25.2% (active)
CCn1c2c(c3ccccc31)SC1c3cccn3CCN1C2=S (centres undefined) | 140% | 91.5% | 95.2% | 53.8% | 98.2% | 99.6% | 96.4%
CCOC(=O)c1c(NC(=O)C2CCCCC2C(=O)O)sc2c1CCCC2 (centres undefined) | 102% | 97.4% | 101% | 98.1% | 109% | 110% | 109%
COC(=O)[C@]1(C(C)C)N[C@H](c2cn(-c3ccccc3)nc2-c2ccccc2)[C@@H]2C(=O)N(c3ccc(Cl)cc3)C(=O)[C@@H]21 | 86.7% | 105% | 99.4% | 96.6% | 89.8% | 109% | 95.3%
Clc1ccc([C@@H]2C[C@@H]3Cc4cc(Br)c5ccccc5c4N2O3)c(Cl)c1 | 97.7% | 4.61% (active) | 55.4% | 34% | 76.6% | 87% | 66.7%
CC(=O)c1ccc2c3c(n(C)c2c1)CCCC3 | 96.5% | 97.8% | 110% | 95.9% | 99.1% | 93.7% | 112%
